# PubChem BioAssay AID651558 (National Center for Advancing Translational Sciences (NCATS), 2012)
# “And” between values parts separate entries of the source, which are not always exact repeats. Equal entries are not always repeated. Hit rate of the full screen: of about 1,200 compounds, about 480 (40%) were called active. Not shown: some 29% with an inconclusive outcome. Calls come from the whole dose curve; as a rule, active = well fitted inhibition curve with a large enough effect; inconclusive = small, poorly fitted or top-dose-only effect; inactive = no such curve, though single readings can be large or run the other way. The list shows a part of the results.
# Assay: qHTS Assay to Find Inhibitors of Chronic Active B-Cell Receptor Signaling: Hit Validation in Primary Screen; note: nearly all actives have a fitted effect of over 75% in size
# Conditions: ABC-DLBCL IkB-luc/CBR ratio luminescence, 4 h; series mostly up to 46.1 µM
# Procedure, shortened: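 Concentration series (3 nM to 46 uM) tested on TMD8 cells induced with doxycycline for 4 h. Filter-corrected green (IkBa fusion) over red (unfused) luciferase signal; Data were normalised to 10 uM MG-132 and untreated cell wells.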
# Potency is the fitted concentration of half-maximal effect.
row,SMILES,Potency
1,CCN(CC)c1ccc(/C=N/N=C(N)N)c(O)c1,10.3 µM (active)
2,CCn1c2ccccc2c2cc(NC(=O)c3cc(OC)cc(OC)c3)ccc21,2.06 µM (active)
3,NC(=S)Nc1nc2ccccc2s1,inactive
4,COc1cc(/C=C/c2ccc3cccc(O)c3n2)cc(Br)c1OC,20.6 µM (active)
5,COc1ccccc1CNS(=O)(=O)c1ccc(-c2cc(C)no2)cc1,13 µM (active)
6,Cc1cc(C)nc(SCc2ccc(C(=O)N/N=C/c3cccnc3)cc2)n1,inactive
7,COCCOC(=O)c1[nH]c2c(c1C)C(=O)CC(c1ccccc1)C2 (centres undefined),inactive
8,CC1CCCN(c2ccc([N+](=O)[O-])cc2C(=O)c2ccccc2)C1 (centres undefined),3.26 µM (active)
9,C=CCC(CC(O)COCCC)C(=O)NNC(=S)Nc1ccccc1 (centres undefined),inactive
10,Cc1cccc(C)c1OCC(=O)N/N=C/C=C/c1ccco1,inactive
11,CCOc1ccccc1C1CC(=O)Nc2cc3c(cc21)OCCO3 (centres undefined),10.3 µM (active)
12,CC(C)NC(=S)N=Nc1c(O)[nH]c2ccc([N+](=O)[O-])cc12,inactive
13,COc1ccc(/C=N\NC(=O)c2c(C)nc3ccc(Br)cn23)cc1,inactive
14,CC(C)COc1ccc(C(=O)Nc2cc(S(=O)(=O)N3CCOCC3)ccc2N2CCCC2)cc1,inactive
15,Cc1ccc(Nc2nc(-c3c(C)nc4ccccn34)cs2)cc1,0.259 µM (active)
16,CCOc1ncccc1C(=O)N1CCN(c2cccc(C)c2C)CC1,5.8 µM (active)
17,CCOC(=O)c1[nH]c(C)c(C(=O)c2cc(F)ccc2F)c1C,11.6 µM (active)
18,CC[C@]12c3[nH]c4cc(CCC(=O)N(C)C)ccc4c3CCN1C(=O)[C@@H](CC(=O)NCCc1ccccn1)C[C@@H]2C(=O)N1CCN(C(=O)C2CC2)CC1,inactive
19,NNC(=O)/C(=C\c1ccco1)NC(=O)c1ccco1,inactive
20,COc1cc2c(cc1OC)-c1cc(NC3CCCCC3)nc(=O)n1CC2,23.1 µM (active)
21,CCOC(=O)C1CCN(S(=O)(=O)c2c(Cl)ccc3nonc23)CC1,5.8 µM (active)
22,CC[C@]12c3[nH]c4cc(CCC(=O)N(C)C)ccc4c3CCN1C(=O)[C@@H](CC(=O)NC/C=C(\C)CCC=C(C)C)C[C@@H]2C(=O)N1CCN(C(=O)c2ccco2)CC1,inactive
23,O=C(Oc1ccc(F)cc1C(=O)/C=C/c1cccs1)c1cccc([N+](=O)[O-])c1,1.46 µM (active)
24,COc1ccc(C(=O)/C=C2/c3ccccc3CC(C)(C)N2C)cc1,20.6 µM (active)
25,COc1ccc(/C=C2\CCc3ccccc3C2=O)cc1O,13 µM (active)
26,CNC(=S)N/N=C/c1ccco1,inactive

row,SMILES,Potency
1,CCOC(=O)C1(C)C(C(=O)OC)=C(c2ccc(OC)cc2)c2ccccc2N1C(=O)OC (centres undefined),inactive
2,Nc1ncnc2c1ncn2[C@@H]1O[C@H](CNC(=O)[C@@H]2CCCN2S(=O)(=O)c2ccc(F)cc2)[C@@H](O)[C@H]1O,inactive
3,COc1ccc(CC(=O)OCC(=O)c2c[nH]c3ccccc23)cc1,inactive
4,COc1cc2c(cc1C1NC(=S)NC(C)=C1C(N)=O)CCCC2 (centres undefined),inactive
5,CCN(CC)c1ccc2c(cc1=O)[C@@H](NC)CCc1cc(OC)c(OC)c(OC)c1-2,5.8 µM (active)
6,CCn1c(SCC(=O)c2ccc(Cl)cc2)nnc1C(C)C,inactive
7,CNCc1ccccc1Sc1ccc(O)c(O)c1,23.1 µM (active)
8,O=C(/C=C\c1ccco1)Nc1cc([N+](=O)[O-])ccc1F,1.84 µM (active)
9,Cc1cc(C(=O)OCC(=O)Nc2c(Cl)cccc2Cl)c(C)o1,inactive
10,O=c1cc(-c2cccc(F)c2)[nH]c2ccccc12,3.66 µM (active)
11,Cc1ccc(S(=O)(=O)Nc2cccc3ncccc23)s1,4.61 µM (active)
12,COc1ccc(/C=N/NC(=O)c2[nH]c3ccc(Cl)cc3c2-c2ccccc2)c(C(=O)O)c1OC,inactive
13,CCc1cc2c(SCC(=O)NC3CC3)ncnc2s1,inactive
14,COC(=O)c1cnc(Oc2ccc(NC(=O)NC(=O)c3c(OC)cccc3OC)cc2)cc1C(F)(F)F,1.84 µM (active)
15,CCOCCOC(=O)c1[nH]c2c(c1C)C(=O)CC(c1cccs1)C2 (centres undefined),2.59 µM (active)
16,COc1cc2c(c(OC)c1OC)C(c1ccc(C)cc1)CC(=O)O2 (centres undefined),inactive
17,O=S(=O)(Nc1cccc2ncccc12)c1cccs1,5.8 µM (active)
18,Cc1ccnc(NC(=O)c2cccc(S(=O)(=O)Nc3ccc(C)cc3C)c2)c1,inactive
19,COc1cc(OC)c(OC)cc1/C=C/C(=O)c1ccc(NS(=O)(=O)c2ccc(C)cc2)cc1,13 µM (active)
20,CCOc1cc(/C=C(/C#N)C(=O)Nc2ccc(O)cc2)cc(Br)c1O,2.06 µM (active)
21,O=C(Oc1c(CN2CCOCC2)cc(Cl)c2cccnc12)c1ccccc1Cl,inactive
22,Cc1ccccc1NCC(=O)c1ccc(Br)cc1,inactive
23,Oc1ccccc1-n1c(-c2ccccc2)ccc1-c1ccccc1,inactive
24,Cc1ccc(C(=O)c2cc([N+](=O)[O-])ccc2N2CCCCC2)cc1,2.31 µM (active)
25,CCc1ccc(NC(=O)C(C)OC(=O)/C=C/c2ccc(O)c(OC)c2)cc1 (centres undefined),20.6 µM (active)
26,Cc1cccc(N(C)S(=O)(=O)c2ccc(-c3cc(C)no3)s2)c1,inactive

row,SMILES,Potency
1,COc1ccc(/C(C)=N/Nc2nc3ccccc3nc2C)cc1OC,inactive
2,Cc1c(CCC(=O)N2CCC(C(=O)O)(c3ccccc3)CC2)c(=O)oc2cc3oc4c(c3cc12)CCCC4,inactive
3,O=C(Nc1nc2c(F)cc(F)cc2s1)c1ccccn1,13 µM (active)
4,C/C(Cl)=C\Cn1c(O)c(N=NC(N)=S)c2cc(Br)ccc21,14.6 µM (active)
5,Cc1nn(C)cc1CNC(=O)COc1ccc(Cl)cc1Cl,inactive
6,C/C(=N\NC(=O)COc1ccccc1-c1ccccc1)c1ccccn1,inactive
7,CCOc1ccccc1NS(=O)(=O)c1ccc(-c2cnc(C3CC3)o2)cc1,0.82 µM (active)
8,CCN(CC(=O)Nc1ccccc1SC)Cc1nc2ccccc2c(=O)[nH]1,inactive
9,Cc1ccc(S(=O)(=O)Cc2ccc(C(=O)N3CCN(c4cccc(C)c4C)CC3)o2)cc1,5.17 µM (active) and 20.6 µM (active)
10,COc1cc(C(=O)N/N=C(\C)Cc2ccccc2)cc(OC)c1OC,inactive
11,COc1ccc(OC)c(C2CC(=O)c3c([nH]c(C(=O)OC(C)C)c3C)C2)c1 (centres undefined),1.64 µM (active)
12,COc1ccccc1N1CCN(C(=O)C2c3ccccc3Oc3ccccc32)CC1,16.4 µM (active)
13,COc1cccc(-c2nnc(SCC(=O)Nc3cc(C)on3)o2)c1,inactive
14,Oc1ccccc1/C=N/Nc1ccnc(SCc2ccccc2)n1,inactive
15,CC(C)c1ccc(/C=N/NC(=O)c2ccccc2Cl)cc1,20.6 µM (active)
16,CCOC(=O)C(C)Oc1cccc2c(=O)n(CC(=O)NCc3ccc4c(c3)OCO4)ccc12 (centres undefined),20.6 µM (active)
17,COc1ccc(S(=O)(=O)N2c3ccccc3OCC2C)cc1 (centres undefined),16.4 µM (active)
18,COc1ccc(S(N)(=O)=O)cc1C(=O)OCCCOC(=O)c1cc(S(N)(=O)=O)ccc1OC,inactive
19,CCOc1ccc2c(c1)OC(c1ccc(OC)cc1)(C(F)(F)F)NC2=O (centres undefined),11.6 µM (active)
20,CN(C)c1ccc2c(c1)OC(N)=C(C#N)C2c1cccc(F)c1 (centres undefined),0.82 µM (active)
21,O=C(NC(=S)N1CCOCC1)c1cn(-c2ccccc2)nc1-c1ccccc1,inactive
22,CCOc1ccc2nc(NC(=O)c3ccccn3)sc2c1,14.6 µM (active)
23,COCCCNC(=O)C[C@H]1C[C@H](C(=O)N2CCCCC2)[C@@]2(C)c3[nH]c4ccc(Cl)cc4c3CCN2C1=O,inactive
24,CCOc1ccccc1OCC(=O)N/N=C(\C)Cc1ccc(OC)cc1,inactive
25,CNC(=S)N/N=C(\C)c1ccc(Cl)s1,inactive
26,COc1cc(OC)cc(C(=O)NCc2ccc3c(c2)CCN3C(=O)c2ccccc2)c1,10.3 µM (active)

row,SMILES,Potency
1,Cc1cn(-c2cccnc2)c(C)c1CNC[C@H]1O[C@@H](n2cnc3c(N)ncnc32)[C@H](O)[C@@H]1O,inactive
2,COc1ccc(NC(=O)C(=O)NCC2CCCN2S(=O)(=O)c2ccc(C)cc2)cc1 (centres undefined),0.517 µM (active)
3,O=C1N/C(=C/c2ccc(N3CCOCC3)o2)C(=O)N1c1ccccc1,16.4 µM (active)
4,Cc1cc2nc(/C=C/c3cccnc3)[nH]c2cc1C,1.03 µM (active)
5,COc1ccc(N=N/C(=C\O)C(=O)c2ccco2)cc1,inactive
6,COc1cc(C(=O)N/N=C(\Cc2ncc[nH]2)c2ccccc2)cc(OC)c1OC,inactive
7,COc1cccc(/C=N/NC(=O)c2[nH]nc3c2CCc2ccccc2-3)c1O,20.6 µM (active)
8,COc1cc2c(cc1OC)-c1cc(NC3CCCCCC3)nc(=O)n1CC2,9.2 µM (active)
9,Cc1c(C(=O)Oc2cccc3cccnc23)oc2ccccc12,inactive
10,COc1cccc(N2CCN(C(=O)c3ccc(CS(=O)c4ccccc4Cl)o3)CC2)c1 (centres undefined),1.84 µM (active)
11,Nc1nc(SCc2nc(-c3ccccc3)no2)[nH]c(=O)c1-c1ccccc1,20.6 µM (active)
12,Nc1ncnc2c1ncn2[C@@H]1O[C@H](CNCc2cccc(C#Cc3ccccc3)c2)[C@@H](O)[C@H]1O,inactive
13,COc1cc2c(c(OC)c1OC)-c1ccc(OC)c(=O)cc1C(NC(C)=O)CC2 (centres undefined),0.206 µM (active)
14,O=C(CSc1cccc[n+]1[O-])c1ccc(Cl)cc1,inactive
15,CCOC(=O)c1cnc(Nc2nc3ccccc3o2)nc1CSC(=S)N(CC)CC,inactive
16,COc1cc2c(cc1OC)-c1cc(Nc3ccccc3C)nc(=O)n1CC2,inactive
17,C/C(=N\NC(=S)NC1CCCCC1)c1ccc(C)o1,inactive
18,Cc1csc(N/N=C/c2ccccn2)n1,inactive
19,O=C(CSc1cccc[n+]1[O-])c1ccccc1Br,inactive
20,COc1ccc(-c2cnc3c(c2)CCC3(C#N)C#N)cc1,3.66 µM (active)
21,CC(=O)Nc1ccc(S(=O)(=O)N2c3ccccc3C(C)=CC2(C)C)cc1,4.11 µM (active)
22,COc1ccc(C2=Nn3c(nnc3-c3ccccc3OC)SC2)cc1OC,1.3 µM (active)
23,NC(=S)NN=C1c2ccccc2-c2ccccc21,inactive
24,CCOC(=O)N1CCC(NC(=O)c2ccc3c(c2)N=C(C)c2c(C)ccc(C)c2S3)CC1,6.51 µM (active)
25,COc1ccc(C(=O)c2ccc(N(C)C)cc2)c2ccccc12,3.26 µM (active)
26,CCOc1ccc2c(c1)C(C)=CC(C)(C)N2S(=O)(=O)c1ccc(NC(C)=O)cc1,1.3 µM (active)
